Reference: PubChem BioAssay
The source made the active and inactive calls. The rule behind the calls is not given here.

Molecular target: Pantothenate synthetase (Mycobacterium tuberculosis (strain ATCC 25618 / H37Rv)) (UniProt P9WIL5)
Assay: Coupled enzyme confirmation of inhibitors against recombinant Mtb PanC (AID 375);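 note: 0% = full reaction with vehicle and 100% = no enzyme background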
Conditions: coupled enzyme assay; at 10 µM, stronger effect = higher value

Sequence of Pantothenate synthetase (Mycobacterium tuberculosis (strain ATCC 25618 / H37Rv)) (P9WIL5 whole entry, looked up): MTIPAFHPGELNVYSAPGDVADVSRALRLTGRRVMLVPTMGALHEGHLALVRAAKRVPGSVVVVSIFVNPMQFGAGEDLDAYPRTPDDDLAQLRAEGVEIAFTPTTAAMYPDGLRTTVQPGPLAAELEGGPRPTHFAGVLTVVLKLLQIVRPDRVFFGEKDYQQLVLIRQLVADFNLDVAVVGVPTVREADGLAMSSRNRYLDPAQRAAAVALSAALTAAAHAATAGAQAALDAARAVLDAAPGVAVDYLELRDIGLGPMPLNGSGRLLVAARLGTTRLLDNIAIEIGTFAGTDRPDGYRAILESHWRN

Structure (SMILES) | inhibition
CCOC(=O)c1c(NC(=O)c2nn(CC)cc2Br)c(C#N)cn1-c1ccccc1 | 0% (inactive)
CCOC(=O)C1=C(C)NC(C)=C(C(=O)OC)C1c1cccc(Cl)c1Cl (configuration not stated) | 4% (inactive)
COc1ccccc1C(=O)NCCc1nc2ccccc2n1C | 1% (inactive)
CC1CCC(NC(=O)C2(C)CCC(=O)N2Cc2cccnc2)CC1 (configuration not stated) | 0% (inactive)
O=C(O)c1ccccc1S(=O)(=O)NCC(O)COc1ccc(Br)cc1 (configuration not stated) | 2% (inactive)
CCOc1ccc(-c2nc(C#N)c(N3CCCCCC3)o2)cc1 | 4% (inactive)
CCOc1ccc(C(=O)Nc2ccc(N3CCN(C)CC3)cc2)cc1Br | 0% (inactive)
O=C(Cn1nc(Cc2ccncc2)c2ccccc2c1=O)N1CCN(C(=O)c2ccco2)CC1 | 0% (inactive)
Cc1noc(C)c1CSc1nc2ccccc2s1 | 2% (inactive)
Cc1ccc(-n2c(Cc3cccn3C)nnc2SCC(=O)NCc2ccc3c(c2)OCO3)cc1 | 0% (inactive)
Cc1cnc(C(=O)OCC(=O)Nc2ccc(Cl)cc2Cl)cn1 | 8% (inactive)
CC1(C)CC(=O)C(C=Nc2ccc3c(c2)OCO3)=C(O)C1 | 7% (inactive)
C=CCn1cnc2c(c1=O)c1nc3ccccc3nc1n2-c1ccc(C)cc1 | 0% (inactive)
COc1ccc(C(=O)NCc2nnc(SCC(=O)Nc3cc(C)cc(C)c3)o2)cc1OC | 0% (inactive)
CC(=O)NCCc1ccc(S(=O)(=O)NCc2ccc3c(c2)OCO3)cc1 | 0% (inactive)
O=C1CCCC2=C1C1(CCCC1)N=C(Nc1nc3ccccc3s1)N2 | 10% (inactive)
CC(C)c1ccc(CNc2ccc(N3CCOCC3)cc2)cc1 | 2% (inactive)
Cc1sc(NC(=O)CSc2nnc(COc3ccccc3)n2C)c(C#N)c1C | 6% (inactive)
c1cc2c(cc1C1CCCN1)OCCCO2 (configuration not stated) | 2% (inactive)
O=C(NC1CCCCCC1)C1c2ccccc2C(=O)N1Cc1cccnc1 (configuration not stated) | 3% (inactive)
COc1cccc(NC(=O)CC2SC(=Nc3ccccc3)NC2=O)c1 (configuration not stated) | 0% (inactive)
CC(C)c1ccc(NC(=O)CCNS(=O)(=O)c2cccc3nonc23)cc1 | 0% (inactive)
